Test results reported in PubChem BioAssay AID1159580 (chemical genetic matrix, 2015).
Out of some 5,500 compounds screened, about 2,000 (36%) were called active. Not shown: some 18% with an inconclusive outcome. No stated cut-off is given here; in the data, active means normalized growth mostly below about 0.91 (no sharp cut-off); inconclusive means no clear call, values can overlap the other calls; inactive means mostly above about 0.92. The list shows a part of the results.

Test: chemical genetic growth profiling, strain panel (AID 1159580);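 further: tested at 20 µM; growth read once vehicle control cultures reached saturation at 30 °C; 1 = growth at the plate median or of vehicle wells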
Conditions: growth OD
[1] = S. cerevisiae deletion strains, locus YAL013W, strain DEP1, stronger effect = lower value
[2] = S. cerevisiae deletion strains, locus YGR078C, strain PAC10, stronger effect = lower value
[3] = S. cerevisiae deletion strains, locus YMR263W, strain SAP30, stronger effect = lower value
[4] = S. cerevisiae deletion strains, locus YNL322C, strain KRE1, stronger effect = lower value
[5] = S. cerevisiae deletion strains, locus YPL055C, strain LGE1, stronger effect = lower value
[6] = S. cerevisiae deletion strains, locus YPL241C, strain CIN2, stronger effect = lower value
[7] = S. cerevisiae deletion strains, locus YHR030C, strain SLT2, stronger effect = lower value

Measured: normalized growth

O=C(O)[C@@H]1C[C@@H](C(=O)O)N1
inactive: [1] 1.02 | S. cerevisiae deletion strains, locus YAL040C, strain CLN3, stronger effect = lower value 1.08 | S. cerevisiae deletion strains, locus YCL061C, strain MRC1 (second series), stronger effect = lower value 1 | S. cerevisiae deletion strains, locus YER002W, strain NOP16, stronger effect = lower value 1 | [2] 1.01 | S. cerevisiae deletion strains, locus YGR229C, strain SMI1, stronger effect = lower value 0.986 | [3] 0.997 | S. cerevisiae deletion strains, locus YNL175C, strain NOP13, stronger effect = lower value 1 | S. cerevisiae deletion strains, locus YNL197C, strain WHI3, stronger effect = lower value 1.02 | S. cerevisiae deletion strains, locus YNL224C, strain SQS1, stronger effect = lower value 0.978 | [4] 0.986 | S. cerevisiae deletion strains, locus YOR083W, strain WHI5 (second series), stronger effect = lower value 1.03 | [5] 1.02 | [6] 0.992

CSc1sc(C#N)c2c1C(O)CCC2 (configuration not stated)
inactive: [1] 0.988 | S. cerevisiae deletion strains, locus YBR229C, strain ROT2, stronger effect = lower value 0.973 | S. cerevisiae deletion strains, locus YDL101C, strain DUN1, stronger effect = lower value 0.977 | S. cerevisiae deletion strains, locus YDR150W, strain NUM1, stronger effect = lower value 0.948 | S. cerevisiae deletion strains, locus YEL061C, strain CIN8, stronger effect = lower value 0.993 | [2] 0.983 | [7] 0.931 | S. cerevisiae deletion strains, locus YHR087W, strain rtc3, stronger effect = lower value 0.968 | S. cerevisiae deletion strains, locus YJR043C, strain POL32, stronger effect = lower value 0.961 | S. cerevisiae deletion strains, locus YJR075W, strain HOC1, stronger effect = lower value 0.96 | S. cerevisiae deletion strains, locus YKL190W, strain CNB1, stronger effect = lower value 0.992 | S. cerevisiae deletion strains, locus YLR039C, strain RIC1, stronger effect = lower value 1.01 | S. cerevisiae deletion strains, locus YLR058C, strain SHM2 (second series), stronger effect = lower value 0.982 | S. cerevisiae deletion strains, locus YLR085C, strain ARP6, stronger effect = lower value 1.03 | S. cerevisiae deletion strains, locus YLR262C, strain YPT6, stronger effect = lower value 1.01 | S. cerevisiae deletion strains, locus YML094W, strain GIM5, stronger effect = lower value 1 | S. cerevisiae deletion strains, locus YMR219W, strain ESC1, stronger effect = lower value 0.985 | [3] 0.95 | S. cerevisiae deletion strains, locus YNL128W, strain TEP1, stronger effect = lower value 0.975 | S. cerevisiae deletion strains, locus YNL153C, strain GIM3, stronger effect = lower value 0.976 | S. cerevisiae deletion strains, locus YNL298W, strain CLA4 (second series), stronger effect = lower value 0.964 | [4] 1 | S. cerevisiae deletion strains, locus YNR030W, strain Alg12, stronger effect = lower value 0.974 | S. cerevisiae deletion strains, locus YOL006C, strain TOP1, stronger effect = lower value 0.959 | [5] 0.902 | [6] 0.982 | S. cerevisiae deletion strains, locus YPR135W, strain CTF4, stronger effect = lower value 0.94 | S. cerevisiae strains, strain wild type, stronger effect = lower value 0.984

CC(C)(C)NC[C@H](O)c1ccc(O)c(CO)c1
inactive: S. cerevisiae deletion strains, locus YAL021C, strain ccr4, stronger effect = lower value 1.02 | S. cerevisiae deletion strains, locus YAL026C, strain drs2, stronger effect = lower value 1.03 | S. cerevisiae deletion strains, locus YAL030W, strain snc1, stronger effect = lower value 1.02 | S. cerevisiae deletion strains, locus YBL061C, strain skt5, stronger effect = lower value 1.01 | S. cerevisiae deletion strains, locus YBR009C, strain hhf1, stronger effect = lower value 1.03 | S. cerevisiae deletion strains, locus YBR023C, strain chs3, stronger effect = lower value 1.02 | S. cerevisiae deletion strains, locus YBR171W, strain sec66, stronger effect = lower value 1.04 | S. cerevisiae deletion strains, locus YBR231C, strain swc5, stronger effect = lower value 1.03 | S. cerevisiae deletion strains, locus YBR279W, strain paf1, stronger effect = lower value 1.02 | S. cerevisiae deletion strains, locus YCL011C, strain gbp2, stronger effect = lower value 1.02 | S. cerevisiae deletion strains, locus YCL016C, strain dcc1, stronger effect = lower value 1.02 | S. cerevisiae deletion strains, locus YCL061C, strain MRC1, stronger effect = lower value 1.01 | S. cerevisiae deletion strains, locus YCL069W, strain vba3, stronger effect = lower value 1.02 | S. cerevisiae deletion strains, locus YCR088W, strain abp1, stronger effect = lower value 1.02 | S. cerevisiae deletion strains, locus YDL005C, strain med2, stronger effect = lower value 1.02 | S. cerevisiae deletion strains, locus YDL040C, strain nat1, stronger effect = lower value 1.02 | S. cerevisiae deletion strains, locus YDR001C, strain nth1, stronger effect = lower value 1.01 | S. cerevisiae deletion strains, locus YDR069C, strain doa4, stronger effect = lower value 1.04 | S. cerevisiae deletion strains, locus YDR137W, strain rgp1, stronger effect = lower value 1.06 | S. cerevisiae deletion strains, locus YDR159W, strain sac3, stronger effect = lower value 1.04 | S. cerevisiae deletion strains, locus YDR195W, strain ref2 1.02 | S. cerevisiae deletion strains, locus YDR297W, strain sur2, stronger effect = lower value 1.05 | S. cerevisiae deletion strains, locus YDR334W, strain swr1, stronger effect = lower value 1.02 | S. cerevisiae deletion strains, locus YDR335W, strain msn5, stronger effect = lower value 1.01 | S. cerevisiae deletion strains, locus YDR392W, strain spt3, stronger effect = lower value 0.992 | S. cerevisiae deletion strains, locus YEL003W, strain gim4, stronger effect = lower value 1.01 | S. cerevisiae deletion strains, locus YEL037C, strain rad23, stronger effect = lower value 1 | S. cerevisiae deletion strains, locus YEL061C, strain CIN8 (second series), stronger effect = lower value 1.01 | S. cerevisiae deletion strains, locus YER015W, strain faa2, stronger effect = lower value 1.02 | S. cerevisiae deletion strains, locus YER016W, strain bim1, stronger effect = lower value 1.03 | S. cerevisiae deletion strains, locus YER111C, strain swi4, stronger effect = lower value 1.02 | S. cerevisiae deletion strains, locus YER155C, strain BEM2 (second series), stronger effect = lower value 1.03 | S. cerevisiae deletion strains, locus YFR010W, strain ubp6, stronger effect = lower value 1.02 | S. cerevisiae deletion strains, locus YGL167C, strain pmr1, stronger effect = lower value 1.01 | S. cerevisiae deletion strains, locus YGL173C, strain kem1, stronger effect = lower value 1.03 | S. cerevisiae deletion strains, locus YGL227W, strain vid30, stronger effect = lower value 1.01 | S. cerevisiae deletion strains, locus YGL240W, strain doc1, stronger effect = lower value 1.02 | S. cerevisiae deletion strains, locus YGL253W, strain hxk2, stronger effect = lower value 1.01 | S. cerevisiae deletion strains, locus YHR013C, strain ard1, stronger effect = lower value 1.04 | S. cerevisiae deletion strains, locus YHR027C, strain rpn1, stronger effect = lower value 1.02 | [7] 0.999 | S. cerevisiae deletion strains, locus YHR079C, strain IRE1, stronger effect = lower value 0.97 | S. cerevisiae deletion strains, locus YHR142W, strain chs7, stronger effect = lower value 1.01 | S. cerevisiae deletion strains, locus YJL092W, strain hpr5, stronger effect = lower value 1.02 | S. cerevisiae deletion strains, locus YJL095W, strain BCK1 (second series), stronger effect = lower value 1.01 | S. cerevisiae deletion strains, locus YJL095W, strain BCK1, stronger effect = lower value 0.966 | S. cerevisiae deletion strains, locus YJL115W, strain asf1, stronger effect = lower value 1.02 | S. cerevisiae deletion strains, locus YJL129C, strain trk1, stronger effect = lower value 1.03 | S. cerevisiae deletion strains, locus YJL154C, strain vps35, stronger effect = lower value 1.02 | S. cerevisiae deletion strains, locus YJL164C, strain tpk1, stronger effect = lower value 1.02 | S. cerevisiae deletion strains, locus YJL166W, strain qcr8, stronger effect = lower value 1.02 | S. cerevisiae deletion strains, locus YJL187C, strain SWE1, stronger effect = lower value 1.02 | S. cerevisiae deletion strains, locus YJR066W, strain TOR1, stronger effect = lower value 0.955 | S. cerevisiae deletion strains, locus YKL160W, strain elf1, stronger effect = lower value 1.02 | S. cerevisiae deletion strains, locus YKR026C, strain gcn3, stronger effect = lower value 1.01 | S. cerevisiae deletion strains, locus YKR091W, strain srl3, stronger effect = lower value 1.02 | S. cerevisiae deletion strains, locus YLL001W, strain dnm1, stronger effect = lower value 1.03 | S. cerevisiae deletion strains, locus YLL026W, stronger effect = lower value 1.03 | S. cerevisiae deletion strains, locus YLL041C, strain sdh2, stronger effect = lower value 1.02 | S. cerevisiae deletion strains, locus YLR027C, strain aat2, stronger effect = lower value 1.02 | S. cerevisiae deletion strains, locus YLR113W, strain HOG1, stronger effect = lower value 0.976 | S. cerevisiae deletion strains, locus YLR221C, strain rsa3, stronger effect = lower value 1.02 | S. cerevisiae deletion strains, locus YLR258W, strain gsy2, stronger effect = lower value 1.03 | S. cerevisiae deletion strains, locus YLR262C, strain YPT6 (second series), stronger effect = lower value 1.03 | S. cerevisiae deletion strains, locus YLR320W, strain mms22, stronger effect = lower value 1.02 | S. cerevisiae deletion strains, locus YLR342W, strain FKS1, stronger effect = lower value 1.03 | S. cerevisiae deletion strains, locus YLR357W, strain rsc2, stronger effect = lower value 1.06 | S. cerevisiae deletion strains, locus YLR370C, strain arc18, stronger effect = lower value 1.02 | S. cerevisiae deletion strains, locus YLR384C, strain iki3, stronger effect = lower value 1.02 | S. cerevisiae deletion strains, locus YML120C, strain ndi1, stronger effect = lower value 1.01 | S. cerevisiae deletion strains, locus YMR058W, strain fet3, stronger effect = lower value 1.02 | S. cerevisiae deletion strains, locus YMR125W, strain sto1, stronger effect = lower value 1.03 | S. cerevisiae deletion strains, locus YMR129W, stronger effect = lower value 1 | S. cerevisiae deletion strains, locus YMR205C, strain PFK2, stronger effect = lower value 1.02 | S. cerevisiae deletion strains, locus YMR231W, strain pep5, stronger effect = lower value 1.03 | S. cerevisiae deletion strains, locus YNL071W, strain lat1, stronger effect = lower value 1.02 | S. cerevisiae deletion strains, locus YNL183C, strain NPR1, stronger effect = lower value 0.912 | S. cerevisiae deletion strains, locus YNL209W, strain ssb2, stronger effect = lower value 1.02 | S. cerevisiae deletion strains, locus YNL248C, strain rpa49, stronger effect = lower value 1.01 | S. cerevisiae deletion strains, locus YNL322C, strain KRE1 (second series), stronger effect = lower value 1.01 | S. cerevisiae deletion strains, locus YNR049C, strain mso1, stronger effect = lower value 1.02 | S. cerevisiae deletion strains, locus YOR001W, strain rrp6, stronger effect = lower value 1.02 | S. cerevisiae deletion strains, locus YOR070C, strain gyp1, stronger effect = lower value 1.01 | S. cerevisiae deletion strains, locus YOR080W, strain dia2, stronger effect = lower value 1.02 | S. cerevisiae deletion strains, locus YOR083W, strain WHI5, stronger effect = lower value 1.01 | S. cerevisiae deletion strains, locus YOR106W, strain vam3, stronger effect = lower value 1.02 | S. cerevisiae deletion strains, locus YOR231W, strain MKK1, stronger effect = lower value 0.973 | S. cerevisiae deletion strains, locus YOR265W, strain rbl2, stronger effect = lower value 1.01 | S. cerevisiae deletion strains, locus YOR270C, strain vph1, stronger effect = lower value 1.07 | S. cerevisiae deletion strains, locus YOR290C, strain snf2, stronger effect = lower value 1.03 | S. cerevisiae deletion strains, locus YPL051W, strain arl3, stronger effect = lower value 1.02 | S. cerevisiae deletion strains, locus YPL078C, strain atp4, stronger effect = lower value 1.02 | S. cerevisiae deletion strains, locus YPL106C, strain sse1, stronger effect = lower value 1.03 | S. cerevisiae deletion strains, locus YPL240C, strain hsp82, stronger effect = lower value 1.02 | S. cerevisiae deletion strains, locus YPL256C, strain CLN2, stronger effect = lower value 0.971
